# Screening data as filed in PubChem BioAssay.
# BoNT-F LC inh – BoNT/F light chain protease inhibitors, primary screen, biochemical, flow cytometry, MLPCN library; Multiplex microsphere protease cleavage assay; Botulinum neurotoxin type F light chain protease (Clostridium botulinum); inhibition, % at 10 µM; AID 588497, 2011; 360,000 tested, 0.22% active; in the data active = inhibition above about 35%, passing the limit was not always enough; inconclusive = no clear call, values can overlap the other calls; also: plate controls were buffer without enzyme for full effect and enzyme alone for no effect
# MazF activator – activators of E. coli MazEF toxin-antitoxin RNase, primary screen, biochemical, fluorescence, uHTS | Endoribonuclease toxin MazF (Escherichia coli (strain K12)), P0AE70 | FAM/BHQ RNA-DNA oligo cleavage fluorescence, 5 h | activation, % at 20 µM | 350,000 tested, 0.32% active | AID 504720, 2011; in the data active = activation above about 50%
# Anthrax LF prot – Bacillus anthracis LF protease inhibitors, primary screen, biochemical, multiplex microsphere, MLPCN library; multiplex microsphere protease cleavage assay; 360,000 tested, 0.12% active; AID 588501, 2011; inhibition, % at 10 µM; Lethal factor (Bacillus anthracis), P15917; also: plate controls were buffer without enzyme for full effect and enzyme alone for no effect
# Target sequence (P15917 whole entry, looked up): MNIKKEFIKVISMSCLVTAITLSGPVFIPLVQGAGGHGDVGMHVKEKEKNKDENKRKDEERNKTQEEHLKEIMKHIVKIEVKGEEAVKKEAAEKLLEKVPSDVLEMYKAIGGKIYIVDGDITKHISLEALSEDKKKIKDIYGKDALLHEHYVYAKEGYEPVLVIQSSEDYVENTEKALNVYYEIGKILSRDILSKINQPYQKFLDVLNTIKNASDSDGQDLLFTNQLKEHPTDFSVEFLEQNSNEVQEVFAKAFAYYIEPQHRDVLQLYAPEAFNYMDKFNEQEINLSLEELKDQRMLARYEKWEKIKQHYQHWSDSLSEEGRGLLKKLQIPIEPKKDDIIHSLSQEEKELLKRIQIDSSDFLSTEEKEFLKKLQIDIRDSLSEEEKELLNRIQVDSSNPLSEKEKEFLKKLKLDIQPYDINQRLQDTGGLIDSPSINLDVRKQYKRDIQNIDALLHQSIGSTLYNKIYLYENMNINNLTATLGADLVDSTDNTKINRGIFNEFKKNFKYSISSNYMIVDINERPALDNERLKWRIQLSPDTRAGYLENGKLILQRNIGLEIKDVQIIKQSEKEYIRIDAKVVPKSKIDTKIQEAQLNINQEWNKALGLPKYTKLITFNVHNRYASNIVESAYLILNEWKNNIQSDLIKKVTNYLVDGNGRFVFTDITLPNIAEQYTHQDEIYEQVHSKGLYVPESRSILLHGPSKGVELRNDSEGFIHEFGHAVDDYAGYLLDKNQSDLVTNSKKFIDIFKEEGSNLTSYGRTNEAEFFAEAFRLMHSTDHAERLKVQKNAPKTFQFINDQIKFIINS
# DUSP3 inh – VHR1 phosphatase inhibitors, primary screen, biochemical, absorbance, uHTS | Dual specificity protein phosphatase 3 (Homo sapiens), P51452 | recombinant VHR phosphatase, pNPP absorbance | inhibition, % at 13.3 µM | 290,000 tested, 0.52% active; in the data active = inhibition above about 50%
# Bead autofluor – flagged as autofluorescent in microsphere protease counterscreen; compound autofluorescence counterscreen, microsphere flow cytometry; active compounds read high; 360,000 tested, 3.1% active; AID 624483; fluorescence intensity (no concentration beside the values); in the data active = fluorescence intensity above about 16000; inconclusive = no clear call, values can overlap the other calls
# BoNT A protease – BoNT/A light chain protease inhibitors, primary screen, biochemical, flow cytometry, MLPCN library; Botulinum neurotoxin type A light chain protease (Clostridium botulinum A str. ATCC 3502); multiplex microsphere protease substrate cleavage; inhibition, % at 10 µM; 360,000 tested, 0.17% active; AID 588499, 2011; also: plate controls were buffer without enzyme for full effect and enzyme alone for no effect
# * hit, by the source's call; i = inactive; ? = inconclusive; / = not tested or not shown. In the library only some 4.1% were active in any assay of this set; here they are far more common. Rule as the data show it, unless noted: active = inhibition above about 30%; inconclusive = no clear call, values can overlap the other calls; inactive = below that.
SMILES,BoNT-F LC inh,MazF activator,Anthrax LF prot,DUSP3 inh,Bead autofluor,BoNT A protease
O=C(NCc1ccc(Cl)cc1)C1CCCN(c2cnccn2)C1 (stereo not drawn),0,3,2,23,4495,-1
CCN(c1cccc(C)c1)S(=O)(=O)c1ccc2[nH]c(=O)c(=O)[nH]c2c1,-4,0,-1,-9,21312*,-2
COc1ccc(CCNC(=O)C2CCN(Cc3nc(-c4ccccc4F)oc3C)CC2)cc1OC,6,5,3,22,15722,3
CCN1C[C@@H]2[C@@H]3C(=O)N(Cc4ccccc4)C(=O)[C@@H]3[C@](C)(C(=O)OC)N2C1=NC,-4,-1,0,/,3635,0
CCOC(=O)c1c(C)n(-c2ccc(C)cc2)c2ccc(OCC(O)CNCC3CCCO3)cc12 (stereo not drawn),-16,-15,-3,10,4774,0
CC1(C)N(OCc2ccccc2)C(=O)C(=O)N(OCc2ccccc2)C1(C)C,8,0,-13,-2,20720*,?
CN(C)C(CNC(=O)/C=C/c1cccc(Cl)c1)c1ccccc1 (stereo not drawn),-1,-4,2,11,4358,0
Cc1nn(C)cc1C=NCCOCc1ccccc1,21,2,7,52*,4693,2
O=C1SC(SCc2ccccc2)=N/C1=C\c1ccco1,-4,1,-3,7,23038*,-2
CCN(CC)CCCNC(=O)CC1Oc2ccc(C)cc2NC1=O (stereo not drawn),-5,4,0,17,5852,1
COc1ccc(NC(=O)c2ccccc2O)c(OC)c1,5,2,-10,35,18765*,5
O=C1c2ccccc2S(=O)(=O)N1CC(O)COc1ccc(Cl)cc1 (stereo not drawn),0,-7,-2,18,3635,1
Cc1ccc(S(=O)(=O)c2cc(C#N)c(=O)[nH]c2N)cc1,6,-12,-17,6,9434,0
CN(C)CCCn1c(-c2ccccc2)nc(=S)c2c1CCCC2,-32,-2,-14,19,19594*,?
O=C(/C=C/NNC(=O)c1ccccc1)c1ccccc1,-3,1,1,52*,?,-1
Cn1c(O)c(/C=N/c2ncccn2)c(=O)n(C)c1=O,4,1,4,23,21865*,2
CCCn1c(SCC(=O)Nc2nc(C)cs2)nnc1-c1cccnc1,-11,10,1,8,3482,-1
CN(C)c1ccc(CNn2cnnc2SCc2ccccc2F)cc1,13,6,-3,2,19034*,10
CCOc1ccccc1C(=O)NCC(=O)N1CCC(C)CC1,9,-6,-10,/,2814,1
CCN1CCN(S(=O)(=O)c2ccc(Cl)c(C(=O)NCc3ccco3)c2)CC1,/,3,/,/,/,/
CC(=O)c1ccc(N2CCN(C(=O)c3cc4c(C)nc5ccccc5c4o3)CC2)cc1,1,56*,-1,14,5852,0
O=C1C(C=NCCCN2CCCC2=O)=C(O)c2ccccc21,0,1,-2,-2,19393*,1
CCC1(C)NC(=O)N(CC(=O)c2cc(C)n(C3CC3)c2C)C1=O (stereo not drawn),4,10,-3,/,?,5
CC1=CC(=C(C#N)c2nc3ccccc3s2)C=C(C)N1Cc1ccco1,-4,605*,1,24,12978,3
Cc1cccc(NC(=S)N(CCc2nc3cc(C)c(C)cc3[nH]2)Cc2cccnc2)c1,-8,6,-2,37,7944,0
O=C(Nc1ccccc1)c1ccc(NCC2CCCO2)c([N+](=O)[O-])c1 (stereo not drawn),-4,5,-4,-8,2625,0
Cc1cc([N+](=O)[O-])nn1CC(=O)NNC(=S)Nc1ccc(Cl)cc1,-3,-3,-2,17,23664*,-2
COc1ccc(C(=O)COC(=O)c2c(-c3ccccc3)noc2C)c(OC)c1,1,67*,-3,/,6110,2
CS(=O)(=O)N(CC(=O)N1CCCC1)c1ccc(Cl)cc1Cl,4,-2,21,-3,2937,2
CC1CC(NC(=O)C2(C)CC2(Cl)Cl)CC(C)(C)C1 (stereo not drawn),6,1,-15,17,20800*,5
